The nature of the test: qHTS profiling of the MIPE4 collection as inhibitors of Plasmodium falciparum (HB3) proliferation (AID 743347).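 Further: plate controls were DMSO vehicle wells for no effect and artemisinin wells for full effect.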 Conditions: P. falciparum HB3 in erythrocytes, SYBR Green DNA, 72 h; at 28.5 µM (top of the series) unless noted. The text has this:
Plasmodium falciparum is a virulent malarial parasite that kills 1-2 million people worldwide each year. Transmitted by mosquitoes, the sporozoite form of the parasite enters the blood stream to infect hepatocytes, where they become merozoites that infect red blood cells (erythrocytes). Within erythrocytes, merozoites begin a […] cycle of growth and division, after which the parasite is released to infect new red blood cells. Gametocytes, which form within erythrocytes as well, circulate in the bloodstream and are ingested by the mosquito, thereby completing the life cycle. To profile malarial isolates for differential chemical responses and to identify inhibitors of malarial growth, an assay that measures P. falciparum growth and replication within erythrocytes was employed. This assay uses a DNA binding fluorescent dye (SYBR Green) to detect parasite DNA following cell lysis. Because mature erythrocytes lack DNA, only Plasmodium-derived DNA is detected.
The SYBR Green viability assay was adapted from a method described previously (Plouffe et al., 2008). For screening 3 ul culture medium was dispensed into 1536 well black clear bottom plates (Aurora Biotechnologies) using a Multidrop Combi (Thermo Fisher Scientific Inc.), 23 nL compounds in DMSO were added by a pin tool (Kalypsys), and 5 ul of erythrocytes infected with P. falciparum (0.3% parasitemia, 2.5% hematocrit final concentration) were added. The plates were incubated at 37 C in a humidified incubator in 5% CO2 for 72 h, and 2 ul lysis buffer (20 mM Tris HCl, 10 mM EDTA, 0.16% saponin, 1.6% triton X, 10X SYBR Green I supplied as 10,000X […] by Invitrogen) was added to each well. The plates were mixed for 25 sec with gentle shaking and incubated overnight at room temperature in the dark. The following morning, fluorescence intensity at 485(14) nm excitation and 535(25) nm emission wavelengths was measured on an EnVision (Perkin Elmer) plate reader. Plate reads were normalized relative to the control inhibitor (0.29 uM artemisinin) and vehicle (DMSO) wells present on each plate and then corrected by an algorithm using vehicle-only control plates at the beginning and end of the compound plate stack.
Compound `CC1(C)Cc2c(sc(NC(=S)NC(=O)c3ccccc3)c2C(=O)O)CO1` displayed a growth, % of control of 103%.

The compound `NC(=O)c1cccc2[nH]c(-c3ccc([C@H]4CCCN4)cc3F)nc12` came in with a growth, % of control of 2.5%. Under `Nc1ncnc2c1nc(Cl)n2[C@@H]1O[C@H](CO)[C@@H](O)[C@@H]1O` stands 125%. Under `CC#CCn1c(N2CCC[C@@H](N)C2)nc2c1c(=O)n(Cc1nc(C)c3ccccc3n1)c(=O)n2C` stands 88.9%; under `Cc1c(O)cccc1C(=O)N[C@@H](CSc1ccccc1)[C@H](O)CN1C[C@H]2CCCC[C@@H]2C[C@@H]1C(=O)NC(C)(C)C`, 15.7%; under `C[C@H](NC(=O)C(=O)Nc1ccccc1C(C)(C)C)C(=O)N[C@@H](CC(=O)O)C(=O)COc1c(F)c(F)cc(F)c1F`, 405%. `O=c1c(-c2ccc(O)cc2)coc2cc(O)ccc12`: the growth, % of control is 89.3%. Under `CC1(C)S[C@H]2[C@H](NC(=O)[C@@H](N)c3ccc(O)cc3)C(=O)N2[C@@H]1C(=O)O` stands 6.54%; under `CCOC(=O)C1=C(N)Oc2ccc(Br)cc2C1C(C#N)C(=O)OCC` (stereo not given), 107%; under `Clc1ccc(COC(Cn2ccnc2)c2ccc(Cl)cc2Cl)cc1` (stereo not given), 3.47%.

Turning to `Cc1[nH]c(C=C2C(=O)Nc3ccc(S(=O)(=O)Cc4c(Cl)cccc4Cl)cc32)c(C)c1C(=O)N1CCC[C@H]1CN1CCCC1`, the growth, % of control was 5.52%. Under `O=C(Nc1ccccc1-c1cn2c(CN3CCNCC3)csc2n1)c1cnc2ccccc2n1` stands 3.22%. Under `NC[C@@H]1O[C@@H](O[C@H]2[C@@H](O)[C@H](O[C@@H]3[C@@H](O)[C@@H](N)C[C@H](N)[C@H]3O[C@H]3O[C@H](CN)[C@@H](O)[C@@H](O)[C@H]3N)O[C@H]2CO)[C@H](N)[C@@H](O)[C@@H]1O` stands 99.6%; under `COC1CCC(N(C(=O)C2CCC(C)CC2)c2cc(C3=CCCCC3)sc2C(=O)O)CC1` (stereo not given), 22.9%. Consider `C[C@]12CC[C@@H]3c4ccc(O)cc4CC[C@H]3[C@H]1C[C@@H](O)[C@H]2O`, for which the growth, % of control worked out at 63.5%.

The compound `Cn1c(N2CCCCS2(=O)=O)nc(C(=O)NCc2ccc(F)cc2)c(O)c1=O` came in with a growth, % of control of 62.6%. `CC1(C)CCC[C@@]2(C)[C@@H]1CC[C@@]1(C)OC(=O)C[C@H]21` showed a growth, % of control of 64.8%. Under `C[C@@H](O)[C@H]1C(=O)N2C(C(=O)O)=C(S[C@@H]3CN[C@H](C(=O)N(C)C)C3)[C@H](C)[C@H]12` stands 61.4% [at 9.64 µM]. `O=C(N[C@@H](c1ccccc1)[C@@H]1CCCCN1)c1cccc(C(F)(F)F)c1Cl` had a growth, % of control of 8.07%. Under `Cc1ccc(/C=N/NC(=O)c2ccccc2Oc2ccccc2)o1` stands 92%; under `CC1(C)CCC2=C(O1)c1ccccc1C(=O)C2=O`, 20.3%; under `CCC(CC)[C@H](NC(C)=O)[C@@H]1[C@H](O)[C@@H](C(=O)O)C[C@@H]1N=C(N)N`, 97.8%. Under `O=c1ccn([C@@H]2O[C@H](CO)[C@H](O)[C@H]2O)c(=O)[nH]1` stands 107%; under `CC(=O)O[C@]1(C(C)=O)CC[C@@H]2[C@@H]3C[C@H](C)C4=CC(=O)CC[C@]4(C)[C@H]3CC[C@@]21C`, 16.6%; under `N#C[C@H]1C[C@H]2C[C@@H]2N1C(=O)[C@@H](N)C12CC3CC(CC(O)(C3)C1)C2`, 69.2%.

`CCCCCN(C)CCC(O)(P(=O)(O)O)P(=O)(O)O` came in with a growth, % of control of 90.7%. Under `O=C1NC(=O)C(=Cc2ccc3nccnc3c2)S1` stands 88.4% [at 9.64 µM]. `COc1ncc(-c2ccc3nccc(-c4ccnnc4)c3c2)cc1NS(=O)(=O)c1ccc(F)cc1F` gave a growth, % of control of 4.97%. Under `O=c1[nH]cnc2c1ncn2[C@H]1CC[C@@H](CO)O1` stands 659%; under `NS(=O)(=O)c1cccc2c1C(=O)c1cccc(O)c1C2=O`, 2.61%; under `CN(C)c1cc(NC(=O)CNC(C)(C)C)c(O)c2c1C[C@@H]1C[C@H]3[C@H](N(C)C)C(=O)C(C(N)=O)=C(O)[C@@]3(O)C(=O)C1=C2O`, 98.7%. Under `CC[C@@]1(O)C[C@H](O[C@H]2C[C@H](N(C)C)[C@H](O[C@H]3C[C@H](O)[C@H](O[C@H]4CCC(=O)[C@H](C)O4)[C@H](C)O3)[C@H](C)O2)c2c(cc3c(c2O)C(=O)c2c(O)cccc2C3=O)[C@@H]1C(=O)OC` stands 2.06%; under `CC(C)(C)Cn1c(N)nc2ccc(-c3[nH]c(C(C)(C)C)nc3-c3ccc(F)cc3)nc21`, 4.94%; under `c1ccc2c(Cc3c[nH]c4ccccc34)c[nH]c2c1`, 23.8%.

`CC(C)C[C@H](CC(=O)O)C(=O)N[C@@H](Cc1c[nH]c2ccccc12)C(=O)N[C@@H](C)c1ccccc1`: the growth, % of control stood at 34.7%. Under `CO[C@H]1C[C@@H]2CC[C@@H](C)[C@@](O)(O2)C(=O)C(=O)N2CCCC[C@@H]2C(=O)O[C@H]([C@H](C)C[C@@H]2CC[C@H](OC(=O)C(C)(CO)CO)[C@H](OC)C2)CC(=O)[C@H](C)C=C(C)[C@@H](O)[C@@H](OC)C(=O)[C@H](C)C[C@H](C)C=CC=CC=C1C` stands 3.93%; under `C[N+](C)(C)CC(=O)O`, 85.2%.

In turn, `Cc1ccc(C(C)(O)c2nc3ccccc3s2)c(C)c1` (stereo not given) came in with a growth, % of control of 95.9%.

On to `Clc1ccc(-c2nc3sccn3c2C=NOCc2ccc(Cl)c(Cl)c2)cc1`, for which the growth, % of control worked out at 43.2%. Under `NC(=O)NN=Cc1ccc([N+](=O)[O-])o1` stands 13.3%.

For the origin of these results see PubChem BioAssay (NCATS).
